Data on 19 compounds can be found in PubChem BioAssay (Tox21).

Inconclusive results are not listed. Calls of active or inactive are those of the source. Unless noted, calls come from the whole dose curve; as a rule, active = well fitted curve in the direction sought with a large enough effect in the repeat runs; inconclusive = weak or mixed curves; inactive = no such curve, though single readings can be large; an effect the other way counts as inactive or inconclusive.

Experiment [1] can be described thus: qHTS assay for small molecule agonists of the p53 signaling pathway (AID 651631; calls by dose curve; note: nearly all actives have a fitted effect of over 15% in size). The procedure, abridged:
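Fluorescence intensity from cleaved LiveBLAzer B/G substrate (2 h, room temperature) served as the signal. Beforehand, HCT-116 reporter cells bearing p53 response elements were treated 16 h at 37 °C with DMSO-dissolved compounds.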
In general terms: In qHTS, concentration-response curves come from the screen itself.

Experiment [2] is described as follows: qHTS assay for small molecule agonists of the p53 signaling pathway - cell viability (AID 651633; calls by dose curve; note: nearly all actives have a fitted effect of over 30% in size; note: potency is the fitted concentration of half-maximal effect). The procedure, abridged:
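p53RE-bla cells, seeded at 4,000 per well and rested 5 h at 37 C/5% CO2, received compounds in DMSO for 16 h at 37 C. CellTiter-Glo was then added, and luminescence was read after 30 min at room temperature to gauge cytotoxicity.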

A short description of experiment [3]: qHTS assay for small molecules that induce genotoxicity in human embryonic kidney cells expressing luciferase-tagged ATAD5 - cell viability (AID 651634; calls by dose curve; note: nearly all actives have a fitted effect of over 25% in size; note: potency is the fitted concentration of half-maximal effect). The procedure, abridged: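 15.5 hr compound or vehicle exposure of HEK293T cells expressing luciferase-tagged ATAD5 at 37C; live-cell protease activity is read by fluorescence after 30 min of CellTiter-Fluor.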

A short description of experiment [4]: qHTS assay for small molecule disruptors of the mitochondrial membrane potential (AID 720635). Note: potency is the fitted concentration of half-maximal effect. The procedure, abridged: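 HepG2 cells (2,000/well) attached overnight at 37C, then took compound for 1 hr at 37C, 5% CO2. Mito-MPS dye was added for 30 min; fluorescence was read at 490/535 nm (monomers) and 540/590 nm (aggregates).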
The nature of experiment [5]: qHTS assay to test for compound auto fluorescence at 590 nm (red) in HepG2 cells (AID 720674). The procedure, abridged:
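Compound auto-fluorescence is scored relative to Rose Bengal sodium, measured at 540/590 nm in live HepG2 cultures after 1 hr compound contact (37 C, 5% CO2).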

A short description of experiment [6]: qHTS assay to test for compound auto fluorescence at 535 nm (green) in HepG2 cells (AID 720675).
Experiment [7] in a line: qHTS assay to test for compound auto fluorescence at 460 nm (blue) in HEK293 cells (AID 720678). The procedure, abridged:
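Auto fluorescence in the blue band was quantified as triamterene equivalency. HEK293 cells were seeded at 2,000/well, dosed after a 4-5 hr attachment, and kept overnight at 37C before the 405/460 nm reading.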

The nature of experiment [8]: qHTS assay to test for compound auto fluorescence at 590 nm (red) in HEK293 cells (AID 720679). The procedure, abridged:
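Autofluorescence equivalency to Rose Bengal sodium, 540/590nm, in HEK293 cells exposed overnight to 23 nL compound per well.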

A short description of experiment [9]: qHTS assay for small molecules that induce genotoxicity in human embryonic kidney cells expressing luciferase-tagged ATAD5 (AID 651632). Note: nearly all actives have a fitted effect of over 15% in size. Note: potency is the fitted concentration of half-maximal effect. The procedure, abridged: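 Concentration-response screen for ATAD5 upregulation in HEK293T luciferase reporter cells; 16 hr treatment at 37C, then luminescence after 30 min with Amplite at room temperature.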
The nature of experiment [10]: qHTS assay for small molecule disruptors of the mitochondrial membrane potential - cell viability (AID 720634; calls by dose curve; note: nearly all actives have a fitted effect of over 20% in size; note: potency is the fitted concentration of half-maximal effect). The procedure, abridged: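 In this qHTS format, HepG2 cells plated overnight were pinned with compound, incubated 1 hr, and assayed for ATP luminescence with CellTiter-Glo after m-MPI dye addition.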

For the compound `O=P(O)(O)OP(=O)(O)OP(=O)(O)O`, the Potency entry in [1], in experiment [2], in [3], in experiment [4], in experiment [6] and in [7] was “inactive” throughout. For the same compound, the call in [5] and in experiment [8] was inactive.

Regarding `CCOc1ccc([N+](=O)[O-])cc1`, the Potency entry in experiment [9], in [6] and in [7] was “inactive” in each case. The figures for the Potency in experiment [2], in experiment [10] and in experiment [4] were 62 µM (active), 55.3 µM (active) and 3.91 µM (active), respectively. Besides, the outcome in [5] and in [8] was inactive.

As to `O=C(Nc1ccccc1)c1cc(Cl)ccc1O`, the Potency result in [9], in experiment [6] and in experiment [7] was “inactive” each time. The Potency in experiment [2] was 17.2 µM (active); in experiment [10], 1.93 µM (active); in [4] it was 0.386 µM (active). Further, the outcome in [5] and in experiment [8] was inactive.

Consider `NC(N)=NCCCCN=C(N)N`, for which the Potency entry in experiment [9], in [2], in experiment [3], in experiment [10], in [4] and in experiment [6] was “inactive” in each case. The Potency entry in experiment [7] was “inactive”. Moreover, in [8], the compound was classed as inactive.

Regarding `Cc1ccc2nc(-c3ccc(N)cc3)sc2c1S(=O)(=O)O`, the Potency in [9] is 0.85 µM (active). Moreover, the Potency entry in experiment [2], in experiment [3] and in experiment [6] was “inactive” each time. Besides, the outcome in experiment [5] and in experiment [8] was inactive.

For the compound `O=C1c2ccccc2-c2n[nH]c3cccc1c23`, the Potency entry in experiment [9], in experiment [2], in experiment [3], in experiment [10] and in experiment [6] was “inactive” in each case. In experiment [4], the Potency is 0.784 µM (active). Besides, the compound was classed as inactive in experiment [5] and in [8].

`N[C@H](CO)C(=O)O`: the Potency entry in experiment [9], in experiment [2], in experiment [10], in experiment [6] and in [7] was “inactive” each time. For the same compound, the compound was classed as inactive in experiment [5] and in [8].

Consider `CN(C/C=C/c1ccccc1)Cc1cccc2ccccc12`, for which the Potency result in experiment [9], in experiment [2], in experiment [3], in [10], in [4] and in [6] was “inactive” throughout. Also, in experiment [7], the Potency entry is “inactive”. Moreover, the compound was called inactive in [8].

With `CN(C)CCOc1ccc(/C(=C(/CCCl)c2ccccc2)c2ccccc2)cc1`, the Potency result in experiment [9], in experiment [3], in [10], in [6] and in experiment [7] was “inactive” throughout. For the same compound, in [2], the Potency was 57.2 µM (active). Also, the outcome in experiment [5] and in [8] was inactive.

Turning to `Nc1c(CC(=O)O)cccc1C(=O)c1ccccc1`, the Potency result in experiment [9], in [2], in experiment [3], in experiment [10], in experiment [4] and in experiment [6] was “inactive” in each case. In experiment [7], the Potency result is “inactive”. Further, the outcome in [5] and in [8] was inactive.

Consider `CCN(CC)CCn1c(=O)c(Cc2ccc(OC)cc2)nc2ccccc21`, for which the Potency result in experiment [9], in experiment [2], in [3], in experiment [10], in experiment [4] and in experiment [6] was “inactive” throughout. In addition, the Potency entry in [7] is “inactive”. In experiment [8], the outcome was inactive.

For the compound `CC[C@H](C)C(=O)O[C@H]1CCC=C2C=C[C@H](C)[C@H](CC[C@@H]3C[C@@H](O)CC(=O)O3)[C@H]21`, the Potency result in experiment [9], in experiment [2], in experiment [3], in experiment [10] and in experiment [6] was “inactive” each time. In addition, the compound was classed as inactive in experiment [5] and in experiment [8].

As for `COc1cccc2c1[C@@H]1CN(CCCCn3c(=O)[nH]c4c(sc5ncc(-c6ccccc6)nc54)c3=O)C[C@@H]1CO2`, the Potency result in experiment [9], in [10], in experiment [6] and in experiment [7] was “inactive” in each case. The Potency in [2] is 29.8 µM (active); in experiment [3] it was 26.6 µM (active); in experiment [4], 13.3 µM (active). In addition, the call in experiment [5] and in [8] was inactive.

Regarding `CC(C)(C)c1ccc2c(S(=O)(=O)O)c(C(C)(C)C)ccc2c1`, the Potency entry in [9], in experiment [2], in experiment [3], in [6] and in [7] was “inactive” in each case. Further, the compound was called inactive in experiment [5] and in experiment [8].

Regarding `CCCn1c(=O)[nH]c(=O)c2[nH]cnc21`, the Potency result in experiment [9], in experiment [2], in experiment [3], in experiment [10], in experiment [4] and in [6] was “inactive” in each case. Moreover, in experiment [7], the Potency result was “inactive”. Moreover, the outcome in [5] and in experiment [8] was inactive.

In the case of `c1ccc2occc2c1`, the Potency entry in experiment [9], in experiment [2], in experiment [3], in experiment [10], in [6] and in experiment [7] was “inactive” in each case. Moreover, the result in [5] and in [8] was inactive.

In the case of `CN(C[C@@H](CC[N+]12CCC(C3CCCCC3)(CC1)CC2)c1ccc(Cl)c(Cl)c1)C(=O)c1cc(C(F)(F)F)cc(C(F)(F)F)c1`, the Potency result in [9], in experiment [6] and in experiment [7] was “inactive” throughout. For the same compound, the Potency in experiment [2] is 27.3 µM (active). Also, in [8], the call was inactive.

Consider `CCCCCCCCCCCCN1CCCC1=O`, for which the Potency result in experiment [9], in experiment [3], in experiment [6] and in experiment [7] was “inactive” in each case. Moreover, the Potency in [2] is 61.1 µM (active); in experiment [4] it was 68.6 µM (active). The outcome in [5] and in experiment [8] was inactive.

`CCCCCCCCCCCCCCCCCCNC(=O)OC1CCN(C(=O)OC[C@H](COC(=O)N(Cc2cccc[n+]2CC)C(=O)c2ccccc2OC)OC)CC1`: the Potency result in [9], in experiment [6] and in experiment [7] was “inactive” in each case. Besides, the Potency in [2] is 26.6 µM (active). Moreover, in [8], the result was inactive.
